Laboratory results taken from PubChem BioAssay (EPA / NIEHS).
Inconclusive results are not listed. The source made the active and inactive calls. Rule for the calls: active = hit-call score of the fitted dose curve at least 0.9, where 1 is the maximum; inconclusive = response in the unintended direction; inactive = score below 0.9.

target: Serine/threonine-protein phosphatase PP1-alpha catalytic subunit (Homo sapiens) (UniProt P62136); test: NVS_ENZ_hPPP1CA: NovaScreen (NVS) Enzymatic Assay for human Protein Phosphatase 1 Aatalytic subunit Alpha (PPP1CA) (AID 2283200)
Sequence (P62136 whole entry, looked up): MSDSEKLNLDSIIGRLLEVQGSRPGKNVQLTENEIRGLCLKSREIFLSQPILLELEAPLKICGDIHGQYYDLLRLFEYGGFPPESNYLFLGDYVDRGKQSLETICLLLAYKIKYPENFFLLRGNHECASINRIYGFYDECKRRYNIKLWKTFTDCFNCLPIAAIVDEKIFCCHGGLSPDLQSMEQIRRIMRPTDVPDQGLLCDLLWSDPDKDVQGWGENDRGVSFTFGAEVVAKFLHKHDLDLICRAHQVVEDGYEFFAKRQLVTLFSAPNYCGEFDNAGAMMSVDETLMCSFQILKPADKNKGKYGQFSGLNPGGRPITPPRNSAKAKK
Procedure, shortened: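 Recombinant enzyme activity read by fluorescence with electrophoretic mobility shift separating substrate from product, 1.33 h after dosing; loss of signal vs DMSO baseline. Primary screen in duplicate at 25 uM; actives retested in concentration-response up to 50 uM.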

Question: CCOP(=S)(OCC)SCCSCC was tested. Which outcome did it give?
Answer: inactive

Question: Which outcome does the source give for CCCCN(CC)c1c([N+](=O)[O-])cc(C(F)(F)F)cc1[N+](=O)[O-] here?
Answer: inactive

Question: CCCCSP(=O)(SCCCC)SCCCC was tested. Which AC50 did it give?
Answer: 10.4 µM (active)

Question: How did the outcome turn out when CCOP(=O)(OCC)Oc1cc(C)nc(C(C)C)n1 was run?
Answer: inactive

target: Tyrosine-protein phosphatase non-receptor type 11 (Homo sapiens) (UniProt Q06124); test: NVS_ENZ_hPTPN11: NovaScreen (NVS) Enzymatic Assay for human Protein Tyrosine Phosphatase Non-receptor Type 11 (PTPN11) (AID 2283202)
Sequence (Q06124 whole entry, looked up): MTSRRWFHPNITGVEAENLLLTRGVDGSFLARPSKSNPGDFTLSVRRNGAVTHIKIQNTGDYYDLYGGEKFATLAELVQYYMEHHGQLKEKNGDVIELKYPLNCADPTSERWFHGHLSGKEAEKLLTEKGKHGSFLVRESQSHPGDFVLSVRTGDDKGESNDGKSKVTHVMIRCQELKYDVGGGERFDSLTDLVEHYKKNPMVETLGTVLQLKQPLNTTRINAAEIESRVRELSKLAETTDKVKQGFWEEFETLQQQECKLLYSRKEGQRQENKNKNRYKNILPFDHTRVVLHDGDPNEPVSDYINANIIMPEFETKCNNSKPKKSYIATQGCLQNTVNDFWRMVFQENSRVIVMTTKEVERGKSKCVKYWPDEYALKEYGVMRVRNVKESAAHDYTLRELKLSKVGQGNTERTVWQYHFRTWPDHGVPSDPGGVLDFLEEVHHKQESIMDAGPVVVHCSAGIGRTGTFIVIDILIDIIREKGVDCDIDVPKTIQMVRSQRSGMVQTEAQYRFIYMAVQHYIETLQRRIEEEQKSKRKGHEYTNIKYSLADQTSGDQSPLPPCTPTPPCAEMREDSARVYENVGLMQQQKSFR
Procedure, shortened: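 Recombinant human PTPN11 activity on a fluorescent substrate, with substrate/product separated by electrophoretic mobility shift; read 0.5 h after dosing, loss of signal vs DMSO. Duplicate 25 uM screen, then concentration-response up to 50 uM.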

Question: CCC(=NOC/C=C/Cl)C1=C(O)CC(C2CCOCC2)CC1=O (centres undefined) was tested. Which outcome did it give?
Answer: inactive

Question: Which outcome does the source give for C=C(C)[C@H]1Cc2c(ccc3c2O[C@@H]2COc4cc(OC)c(OC)cc4[C@@H]2C3=O)O1 here?
Answer: inactive

Question: How did the outcome turn out when CNC(=O)Oc1cccc2c1OC(C)(C)O2 was run?
Answer: inactive

target: Tyrosine-protein phosphatase non-receptor type 14 (Homo sapiens) (UniProt Q15678); test: NVS_ENZ_hPTPN14: NovaScreen (NVS) Enzymatic Assay for human Protein Tyrosine Phosphatase Non-receptor Type 14 (PTPN14) (AID 2283206)
Sequence (Q15678 whole entry, looked up): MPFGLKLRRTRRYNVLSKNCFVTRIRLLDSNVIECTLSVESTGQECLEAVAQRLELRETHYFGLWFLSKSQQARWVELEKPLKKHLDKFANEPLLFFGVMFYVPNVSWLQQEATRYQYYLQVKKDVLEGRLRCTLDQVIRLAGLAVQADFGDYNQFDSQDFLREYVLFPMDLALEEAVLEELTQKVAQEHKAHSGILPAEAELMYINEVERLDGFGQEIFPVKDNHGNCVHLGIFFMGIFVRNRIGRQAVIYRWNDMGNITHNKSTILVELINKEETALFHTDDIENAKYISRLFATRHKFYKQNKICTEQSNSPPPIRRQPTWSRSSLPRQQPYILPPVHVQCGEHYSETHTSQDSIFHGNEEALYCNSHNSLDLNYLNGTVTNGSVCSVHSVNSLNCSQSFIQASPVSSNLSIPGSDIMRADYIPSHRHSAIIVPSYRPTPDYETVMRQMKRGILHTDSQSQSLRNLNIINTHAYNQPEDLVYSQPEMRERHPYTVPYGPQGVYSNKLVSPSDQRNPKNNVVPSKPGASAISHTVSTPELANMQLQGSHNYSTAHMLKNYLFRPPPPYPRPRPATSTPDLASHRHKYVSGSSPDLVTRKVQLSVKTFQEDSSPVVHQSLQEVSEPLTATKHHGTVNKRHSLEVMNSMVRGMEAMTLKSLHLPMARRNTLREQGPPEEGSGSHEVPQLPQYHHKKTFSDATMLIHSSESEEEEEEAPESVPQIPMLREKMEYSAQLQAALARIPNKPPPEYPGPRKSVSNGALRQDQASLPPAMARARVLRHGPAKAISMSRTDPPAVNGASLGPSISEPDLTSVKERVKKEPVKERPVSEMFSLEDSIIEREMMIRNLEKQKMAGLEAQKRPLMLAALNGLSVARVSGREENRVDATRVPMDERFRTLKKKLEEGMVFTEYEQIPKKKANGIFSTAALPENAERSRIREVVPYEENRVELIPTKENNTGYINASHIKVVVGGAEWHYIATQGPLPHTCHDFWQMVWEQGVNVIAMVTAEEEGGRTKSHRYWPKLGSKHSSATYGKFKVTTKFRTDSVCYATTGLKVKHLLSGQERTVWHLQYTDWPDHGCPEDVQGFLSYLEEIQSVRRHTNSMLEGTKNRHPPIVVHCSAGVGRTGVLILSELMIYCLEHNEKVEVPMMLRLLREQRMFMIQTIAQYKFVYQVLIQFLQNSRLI
Procedure, shortened: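 Cell-free recombinant human PTPN14 with fluorescent substrate, read 0.5 h after dosing by fluorescence and electrophoretic mobility shift separating substrate from product. Primary screen at 25 uM in duplicate; hits run to 50 uM maximum; loss of signal versus DMSO.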

Question: For CCC(=NOC/C=C/Cl)C1=C(O)CC(C2CCOCC2)CC1=O (centres undefined), which outcome is on record?
Answer: inactive

Question: How did the outcome turn out when N#CSCSC#N was run?
Answer: inactive

Question: With O=c1ccc(=O)[nH][nH]1 as the molecule, how does the outcome read?
Answer: inactive

Question: Which outcome does the source give for Nc1nc(N)nc(NC2CC2)n1 here?
Answer: inactive

Question: For CSC1=N[C@@](C)(c2ccccc2)C(=O)N1Nc1ccccc1, which outcome is on record?
Answer: inactive

Question: How did the outcome turn out when CC(C)N(C(=O)SCC(Cl)=C(Cl)Cl)C(C)C was run?
Answer: inactive

Question: With CCCCOC(=O)c1ccccc1C(=O)O as the molecule, how does the outcome read?
Answer: inactive

Question: With CNC(=O)Oc1cccc2c1OC(C)(C)O2 as the molecule, how does the outcome read?
Answer: inactive

Question: For CN1COCN(Cc2cnc(Cl)s2)C1=N[N+](=O)[O-], which outcome is on record?
Answer: inactive

target: human Protein Tyrosine Phosphatase Non-receptor Type 4 (PTPN4), PTPN4 (gene 5775) (UniProt P29074); test: NVS_ENZ_hPTPN4: NovaScreen (NVS) Enzymatic Assay for human Protein Tyrosine Phosphatase Non-receptor Type 4 (PTPN4) (AID 2283208)
Sequence (P29074 whole entry, looked up): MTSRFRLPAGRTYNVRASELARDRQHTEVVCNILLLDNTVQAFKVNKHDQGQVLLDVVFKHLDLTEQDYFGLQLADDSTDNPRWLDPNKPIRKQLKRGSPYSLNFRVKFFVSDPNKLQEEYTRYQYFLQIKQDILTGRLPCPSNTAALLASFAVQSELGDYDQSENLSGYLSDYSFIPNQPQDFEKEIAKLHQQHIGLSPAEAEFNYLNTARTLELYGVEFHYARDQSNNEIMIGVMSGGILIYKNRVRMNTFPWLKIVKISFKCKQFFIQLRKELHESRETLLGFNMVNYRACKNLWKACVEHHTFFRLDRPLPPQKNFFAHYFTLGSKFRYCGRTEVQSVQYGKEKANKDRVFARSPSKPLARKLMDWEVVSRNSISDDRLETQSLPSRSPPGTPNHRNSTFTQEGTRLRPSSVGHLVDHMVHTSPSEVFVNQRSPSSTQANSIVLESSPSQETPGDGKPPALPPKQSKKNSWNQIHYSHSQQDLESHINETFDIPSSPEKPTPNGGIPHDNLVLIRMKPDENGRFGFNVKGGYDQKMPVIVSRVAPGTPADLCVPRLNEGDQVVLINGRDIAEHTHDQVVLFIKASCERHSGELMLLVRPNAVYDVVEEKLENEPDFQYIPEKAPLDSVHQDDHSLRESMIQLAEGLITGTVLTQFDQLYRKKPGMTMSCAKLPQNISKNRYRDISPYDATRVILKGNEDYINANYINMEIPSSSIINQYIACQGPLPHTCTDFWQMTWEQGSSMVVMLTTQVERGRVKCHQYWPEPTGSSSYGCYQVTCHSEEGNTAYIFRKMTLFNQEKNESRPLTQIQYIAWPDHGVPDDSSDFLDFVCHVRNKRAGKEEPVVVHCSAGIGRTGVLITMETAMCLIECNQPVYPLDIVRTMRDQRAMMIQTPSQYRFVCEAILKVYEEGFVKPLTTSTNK
Procedure, shortened: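 Cell-free assay of PTPN4 expressed in Sf9 cells, using a fluorescent substrate with product separated by mobility shift; read 1.33 h after dosing. Single-point screen at 25 uM, then concentration-response up to 50 uM. Loss of signal relative to DMSO.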

Question: How did the outcome turn out when N#CSCSC#N was run?
Answer: inactive

Question: For CCCOc1nn(C(=O)NS(=O)(=O)c2ccccc2C(=O)OC)c(=O)n1C, which outcome is on record?
Answer: inactive

Question: CCOP(=S)(OCC)OC(Cl)C(Cl)(Cl)Cl (centres undefined) was tested. Which outcome did it give?
Answer: inactive
